# Rows were chosen to be rich in hits. Some 3.3% of all compounds tested hit in one or more screens of this group.
# HNF4A DNA FP – change in binding of human HNF4A to DNA, primary screen, biochemical, fluorescence polarization, FITC-DNA; 1 h; activity change, % at 10 µM; hit rate 0.3% among 360,000; in the data active = activity change above about 30%, passing the limit was not always enough
# Target sequence (P41235 whole entry, looked up): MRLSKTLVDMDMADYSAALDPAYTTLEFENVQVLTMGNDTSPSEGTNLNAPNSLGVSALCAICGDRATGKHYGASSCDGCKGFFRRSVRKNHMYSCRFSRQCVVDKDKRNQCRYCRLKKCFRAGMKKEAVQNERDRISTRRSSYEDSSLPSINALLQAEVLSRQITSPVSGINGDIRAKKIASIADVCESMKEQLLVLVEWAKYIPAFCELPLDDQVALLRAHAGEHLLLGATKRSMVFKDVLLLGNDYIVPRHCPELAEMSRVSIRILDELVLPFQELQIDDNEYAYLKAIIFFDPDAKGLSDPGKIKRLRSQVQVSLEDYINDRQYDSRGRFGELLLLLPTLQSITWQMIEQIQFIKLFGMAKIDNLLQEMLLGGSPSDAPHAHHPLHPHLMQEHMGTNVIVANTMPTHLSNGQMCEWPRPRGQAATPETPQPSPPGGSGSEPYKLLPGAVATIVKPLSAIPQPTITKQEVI
# PHOSPHO1 inh – PubChem AID 1565. Phosphoethanolamine/phosphocholine phosphatase (Homo sapiens), Q8TCT1. recombinant PHOSPHO1, absorbance phosphatase assay. inhibition, % at 13.3 µM. hit rate 1.1% among 290,000; in the data active = inhibition above about 60%
# Fh CTSL1 inh – Fasciola hepatica cathepsin L1 inhibitors, primary screen, counter-screen for PFM18AAP inhibitor project, biochemical, QFRET, fluorogenic peptide substrate; recombinant F. hepatica cathepsin L1, Z-Leu-Arg-MCA fluorescence; inhibition, % at 5.96 µM; hit rate 0.49% among 300,000; AID 1906, 2009;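 active = inhibition above the mean of all tested compounds plus 3 SD, set per screening campaign, cut at about 17% in these data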;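 also: 0% = plate median of test compound wells and 100% = 1 µM Z-Phe-Ala-diazomethylketone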
# NRP1-CendR mod – modulators of CendR peptide binding to NRP-1, primary screen, biochemical, fluorescence polarization, uHTS; Neuropilin-1 (Homo sapiens), O14786; FAM-RPARPAR peptide binding to NRP-1; inhibition, % at 25 µM; hit rate 0.85% among 360,000; AID 602438, 2012;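 active = inhibition or corrected inhibition above about 18%, plus a signal ratio from 0.5 to 1.5, limit read from the data, passing the limit was not always enough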
# TPT1 inhibitor – Candida albicans TPT1 enzyme inhibitors, primary screen, biochemical, fluorescence polarization; tRNA 2'-phosphotransferase TPT1 (Candida albicans SC5314); recombinant caTPT1, FP RNA substrate dephosphorylation; inhibition, % at 5 µM; hit rate 0.81% among 300,000;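 active = inhibition above the mean of all tested compounds plus 3 SD, set per screening campaign, cut at about 24% in these data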;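 also: plate controls were DMSO alone for no effect and ferristatin control at 100 nM for full effect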
# Rpn11 inh – Rpn11 (PSMD14) deubiquitinase inhibitors, primary screen, biochemical, fluorescence polarization, uHTS; inhibition, % at 20 µM; AID 588493, 2011; human 26S proteasome, Ub4-pepOG fluorescence polarization; 20S core pre-blocked with epoxomicin; hit rate 0.59% among 360,000;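 active = inhibition at 20 µM, scaled to each plate's controls, above about 33%, limit read from the data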
# An asterisk follows results filed as active; nt = not tested or not shown.
SMILES,HNF4A DNA FP,PHOSPHO1 inh,Fh CTSL1 inh,NRP1-CendR mod,TPT1 inhibitor,Rpn11 inh
Cc1ccc(S(=O)(=O)N2C[C@H]3[C@H]4C(=O)N(c5ccccc5)C(=O)[C@H]4CC(=O)[C@H]3[C@@H]2c2ccccc2F)cc1,-4,nt,nt,25*,nt,6
NC(=O)CC(NC(=O)Cc1ccc(Br)cc1)c1ccc(NC2CCCCCCC2)c([N+](=O)[O-])c1 (centres undefined),44,nt,nt,-90,nt,nt
O=C(NCc1ccccc1Cl)c1ccc(S(=O)(=O)NCc2ccco2)cc1,1,nt,nt,-4,nt,-4
CC1=CC(C)C2C(=O)N(CCC[N+](C)(C)C)C(=O)C2C1 (centres undefined),-1,94*,10,-12,0,-6
COc1ccc2c(c1)[nH]c1c(=O)n(/N=C/c3ccc(OC)c(CN4CCCC4)c3)cnc12,1,33,1,-9,0,10
Cn1cccc1C(=O)OCC(=O)N1CCc2ccccc2C1,2,nt,nt,-3,nt,3
C=CCSc1nnc(-c2cc(Br)ccc2N)c(=O)[nH]1,-2,90*,-2,-11,1,5
O=C(c1cccc(NS(=O)(=O)c2cccc(F)c2)c1)N1CCCC1,2,nt,nt,27*,nt,-1
CCCCc1ccc(NC(=O)CSc2nnc(C)c(=O)n2N)cc1,-2,63*,2,-10,-3,-15
O=C(CSc1nnc(CNc2ccc(F)cc2)n1Cc1ccco1)NC1CC1,-2,59,-1,-6,-5,12
C/C(N)=C(/C#N)C(=O)CSc1nnc(C)n1-c1ccccc1,14,-12,-1,-1,-4,-3
CN(C)/C=C/C(=O)c1ccc(OCCN(C)c2ccccn2)cc1,0,33,-9,-3,14,0
CC(Oc1ccccc1)C(=O)NC1=NCCS1 (centres undefined),3,27,1,33*,-1,-7
O=C(Nc1ccc2nc(-c3cccs3)c(-c3cccs3)nc2c1)N1CCOCC1,7,14,4,-18,6,47*
Cc1csc(NC(=O)Nc2ccc(Cl)cc2)n1,-1,4,0,26*,-5,1
Cc1cc2nc(C)n(CCCNC(=O)Nc3ccc(C#N)cc3)c2cc1C,-2,60*,2,8,-3,8
CCOc1cc(/C=C/C(=O)NCCc2ccc(S(N)(=O)=O)cc2)ccc1OCC(C)C,-1,34,19*,6,-1,-6
CC(C)NC(=O)C1CCCN(S(=O)(=O)c2cccc3nonc23)C1 (centres undefined),-4,24,4,8,1,1
c1ccc2c(c1)nnn2Cc1nnc2sc(-c3ccc4c(c3)OCCO4)nn12,3,48,6,11,-2,-4
Cc1ccc(Nc2cc(=O)oc3ccccc23)c(C)c1,-3,7,-1,9,1,2
O=C(/C=C/Nc1ccc(S(=O)(=O)Nc2cnc3ccccc3n2)cc1)c1ccccc1,4,32,6,-3,2,-4
O=C1C=C(NCCc2cc(Br)c(O)c(Br)c2)C(=O)c2ncccc21,5,nt,nt,42*,nt,-29
CCc1ccc(-c2cc(C(=O)N/N=C/c3ccccn3)[nH]n2)cc1,5,0,2,3,0,2
O=C(CCc1ccccc1)NC1(Cc2ccccc2)CCN(CCc2cccs2)C1=O (centres undefined),0,nt,nt,19*,nt,-1
CC(=O)Oc1cc2cccc(OC(C)=O)c(=O)c2c(OC(C)=O)c1OC(C)=O,0,28,-5,30*,-7,-43
SMILES,HNF4A DNA FP,PHOSPHO1 inh,Fh CTSL1 inh,NRP1-CendR mod,TPT1 inhibitor,Rpn11 inh
O=C(N/N=C/c1ccc(N2CCOCC2)s1)c1ccc(O)cc1,1,nt,nt,-15,nt,6
Cc1ccccc1OCc1nc2ccc(S(=O)(=O)N3CCOCC3)cc2[nH]1,-2,98*,-3,-4,0,-5
CN(C(=O)COC(=O)c1cnc(Cl)c(Cl)c1)C1CCCCC1,-1,nt,nt,24*,nt,5
Cn1c(=O)cc(Nc2ccccc2)[nH]c1=O,-2,3,5,3,-3,-2
Nc1ccn(CC(=O)NCc2ccccc2)c(=O)n1,-2,nt,nt,3,nt,-6
COc1ccc(NS(=O)(=O)c2ccc(C(=O)N3CCC(C)CC3)cc2)cc1,2,nt,nt,-6,nt,0
O=C(NCCNC(=O)c1cccs1)c1ccco1,0,14,19*,-32,3,0
COc1ccc(-c2cc3nc(NCC4CCCCC4)n(C)c(=O)c3s2)cc1OC,-1,nt,nt,4,nt,6
Cc1nc2ccccn2c1CN(C)C(=O)C1CCC(=O)N(Cc2cccc(F)c2)C1 (centres undefined),2,12,3,2,2,-7
O=C1NC(=S)SC1=C1CCCCCC1,0,84*,3,-32,7,5
COc1ccc(C(C(=O)NC2CCCC2)N(C(=O)Cc2cccs2)C2CC2)cc1OC (centres undefined),3,28,-1,11,-2,3
CCOC(=O)CN1NC2(CCC(C)CC2)NC1=S (centres undefined),-9,95*,-1,1,-5,-1
CCc1ccc(-c2cc3c(=O)n(CC(=O)NCCCN4CCN(CC)CC4)nc(C)n3n2)cc1,1,-16,-2,24*,-3,4
Cc1cccc(C)c1OCc1nnc(SCC(=O)NCc2ccccc2)o1,3,-10,21*,1,1,-8
Clc1ccc(C2=Nn3c(nnc3-c3n[nH]c4c3CCC4)SC2)cc1,3,73*,-4,-12,-3,1
OCC[C@@H]1C[C@@H](O)[C@H](O)[C@]2(OCc3ccccc32)O1,-1,20,3,27*,2,-5
CC1=C(C(=O)N2CCCCCC2)CC(CC(=O)NCCN2CCOCC2)C(=O)N1Cc1ccccc1 (centres undefined),2,nt,nt,29*,nt,8

# Bioassay records: PubChem BioAssay, several laboratories
